Screens as filed in PubChem.
Only some compounds are listed: those with a hit (about 1.8% of all), similar ones and a draw of the others.
JMJD2E inh – JMJD2E (human) inhibition; B2RXH2; JMJD2E catalytic domain, FDH-coupled NADH fluorescence (FDH is formaldehyde dehydrogenase); Potency, µM (titrated, usually from 57.1 µM), most hits filed as inhibitors; 230,000 compounds, 1.6% hits; AID 2147; active = well fitted inhibition curve with a large enough effect, not every such curve was filed as active; inconclusive = small, poorly fitted or top-dose-only effect, or another doubt; inactive = no such curve, though single readings can be large or run the other way; also: nearly all actives have a fitted effect of over 50% in size
Target sequence (B2RXH2 1-337 limits assumed): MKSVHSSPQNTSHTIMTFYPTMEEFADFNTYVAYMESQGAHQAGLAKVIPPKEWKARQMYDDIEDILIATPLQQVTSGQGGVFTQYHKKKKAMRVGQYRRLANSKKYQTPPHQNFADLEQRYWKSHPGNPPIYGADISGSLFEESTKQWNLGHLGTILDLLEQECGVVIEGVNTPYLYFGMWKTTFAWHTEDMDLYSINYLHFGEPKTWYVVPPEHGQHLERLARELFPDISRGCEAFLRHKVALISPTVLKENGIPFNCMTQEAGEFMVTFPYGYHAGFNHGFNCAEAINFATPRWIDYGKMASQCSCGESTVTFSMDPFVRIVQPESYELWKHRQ
L3MBTL1 block – blocks human L3MBTL1; 230,000 compounds, 0.66% hits; AlphaScreen L3MBTL1–H3K9me1 peptide binding; Potency, µM (top dose mostly 57.1 µM), actives largely listed as inhibitors; Q9Y468; AID 485360; also: nearly all actives have a fitted effect of over 60% in size
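Displacement of a biotinylated histone H3(1-15) peptide monomethylated at Lys9 (75 nM) from L3MBTL1 (50 nM) was measured by AlphaScreen after a 30 min room-temperature compound incubation; cefsulodin titration served as intraplate control.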
HttQ103 aggreg – mutant huntingtin aggregation inhibition; AID 1688; PC12 HttQ103-GFP aggregates, Acumen cytometry, 40 h; Potency, µM (highest dose often 46.1 µM), usual class: inhibitors; 220,000 compounds, 1.1% hits; also: nearly all actives have a fitted effect of over 60% in size
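Read-out: GFP aggregate count by laser scanning cytometer (488 nm excitation, 500-530 nm emission, 1–25 µm objects >6 SD above background). Cells: PC12, inducible HTTex1-Q103-GFP, 100 nM tebufenozide; compounds titrated.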
HTT ATP protect – cytoprotection in Huntington HTT-Q103 PC12 cell model; PC12 HTT-Q103 induced, cytoprotection, ATP luminescence, 40 h; Potency, µM (doses to about 56.4 µM), most hits filed as activators; 230,000 compounds, 0.14% hits; AID 1471; also: nearly all actives have a fitted effect of over 45% in size
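Quantitative HTS on tebufenozide-induced (100 nM) PC12 cells expressing HTTQ103 exon 1–GFP; compounds tested as a concentration series; survival measured via cellular ATP.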
A number is an active result; ! = a repeat was not active; [ ] = another dose, or the depositor's remark. Unless noted, calls follow the shape of the dose curve; as a rule, active = well fitted curve in the direction sought with a large enough effect; inconclusive = small, poorly fitted or top-dose-only effect, or another doubt; inactive = no such curve, though single readings can be large; an effect the other way counts as inactive or inconclusive.

Screening CC(C)(C)NC(=O)C(=O)NNC(=O)c1cccc(F)c1 returned JMJD2E inh inactive, HttQ103 aggreg 0.63µM and HTT ATP protect inconclusive.
`COc1ccc(O[C@H]2C=C[C@@H](c3ccccc3)O[C@H]2COC(=O)CC/C(C)=N\OC[C@@H](O)COCc2ccco2)cc1` gave HTT ATP protect inactive[10 µM].
Screening Cc1cc(C)c(S(=O)(=O)n2ccc3ccccc32)c(C)c1 returned JMJD2E inh inactive, HttQ103 aggreg 10µM and HTT ATP protect inactive.
`CCCCn1c(NC(=O)c2ccccc2)c(C#N)c2nc3ccccc3nc21` gave JMJD2E inh inconclusive, L3MBTL1 block inactive, HttQ103 aggreg inactive and HTT ATP protect inactive[10 µM].
`COc1ccc2[nH]cc(CCNc3ncncc3-c3ccccc3Cl)c2c1` gave HTT ATP protect inactive.
For COc1cc2[nH]c(Cl)c([N+](=O)[O-])c2cc1OC the results were JMJD2E inh 13µM, HttQ103 aggreg inactive[9.22 µM] and HTT ATP protect inactive[10 µM].
Screening CCC(C)n1c(NC(=O)c2ccccc2)c(C#N)c2nc3ccccc3nc21 (stereo not drawn) returned JMJD2E inh inconclusive, L3MBTL1 block 6.3µM, HttQ103 aggreg inconclusive and HTT ATP protect inactive.
O=c1c(-c2cc(F)cc(F)c2)nc2cnc(N3CCOCC3)nc2n1C1CC1 was read as HTT ATP protect inactive.
For Cc1ccn2c(-c3csc(NCc4ccccc4)n3)c(C)nc2c1 the results were JMJD2E inh inconclusive, L3MBTL1 block inactive, HttQ103 aggreg 11.2µM and HTT ATP protect inactive[1.9 µM].
`O=C(O)c1ccc(O)c2ncccc12` gave L3MBTL1 block 16µM.
Screening CN(C)CCNC(=O)/C(=C/c1ccc(-c2ccc(Cl)cc2)o1)NC(=O)c1ccccc1 returned JMJD2E inh inactive, L3MBTL1 block inactive, HttQ103 aggreg 3.16µM and HTT ATP protect inactive[0.074 µM].
Screening Cc1ccn2c(NCc3ccccc3)c(-c3cccs3)nc2c1 returned JMJD2E inh inconclusive and L3MBTL1 block inactive.
CC[C@@H](c1ccccc1)n1c(=O)n2n(c1=O)[C@H]1[C@H](O)[C@H]3O[C@H]3C(=O)[C@H]1CC2 was read as HTT ATP protect inactive[10 µM].
`N#Cc1c(-c2ccncc2)c2c([nH]c1=S)CCCC2` gave JMJD2E inh inactive, L3MBTL1 block inactive, HttQ103 aggreg inactive and HTT ATP protect inactive.
`O=C(c1ccc(S(=O)(=O)Cc2cc(F)ccc2F)c([N+](=O)[O-])c1)N1CCCCC1` gave JMJD2E inh inactive, L3MBTL1 block inactive, HttQ103 aggreg 13µM and HTT ATP protect inactive[10 µM].
`Nc1ncnc2c1ncn2[C@@H]1O[C@@H](CO)[C@H](O)[C@@H]1O` gave HTT ATP protect inactive[1.9 µM].
Screening Cc1ccc(N=Nc2ccc(O)c3ncccc23)cc1C returned JMJD2E inh inactive, HttQ103 aggreg inconclusive and HTT ATP protect inactive.
CCCC(=O)O[C@]1(C(=O)CCl)[C@H](C)C[C@@H]2[C@H]3CCC4=CC(=O)C=C[C@]4(C)[C@@]3(F)C(=O)C[C@@]21C was read as HttQ103 aggreg inactive and HTT ATP protect inactive.
Screening C[C@@H]1O[C@@H](n2cc(F)c(=O)[nH]c2=O)[C@H](O)[C@@H]1O returned HTT ATP protect inactive[1.9 µM].
For COc1ccc(CNc2cc(-c3ccoc3)ncn2)c(OC)c1 the results were HTT ATP protect inactive.
For CCCCC/C=C\C[C@@H](O)/C=C/C=C/C=C/[C@@H](O)CCCC(=O)O the results were JMJD2E inh inactive and HTT ATP protect inactive.
For O=C1c2ccccc2C(Cc2ccnc(F)c2)(Cc2ccnc(F)c2)c2ccccc21 the results were JMJD2E inh inactive and HTT ATP protect inactive.
For Cc1cc(C)c(-c2cc([C@H](C)O/N=C3/[C@H]4OC4[C@@H](O)[C@H]4[C@H]3CCn3c(=O)n(-c5ccccc5)c(=O)n34)on2)c(C)c1 (stereo partly drawn) the results were HTT ATP protect inactive[10 µM].
For O=C(O)Cc1c[nH]c2cccc(O)c12 the results were JMJD2E inh inconclusive, L3MBTL1 block 5.6µM, HttQ103 aggreg inactive[9.22 µM] and HTT ATP protect inactive[10 µM].
CCOC(=O)c1nnc(-c2ccc(C)cc2)nc1Oc1ccccc1Cl was read as JMJD2E inh inactive, L3MBTL1 block inactive and HttQ103 aggreg 22µM.
`Cn1c(=O)oc2cc(S(=O)(=O)N3CCCC(C(=O)N4CC=C(c5ccccc5)CC4)C3)ccc21` (stereo not drawn) gave JMJD2E inh inactive, L3MBTL1 block inactive, HttQ103 aggreg 11µM and HTT ATP protect inactive.
For N#CC(C#N)=C1NC2(CCCCC2)Cc2ccccc21 the results were JMJD2E inh inactive, L3MBTL1 block inactive, HttQ103 aggreg inactive[9.22 µM] and HTT ATP protect inactive[10 µM].
COC(=O)NC(c1ccccc1)c1c[nH]c2ccc(OC)cc12 (stereo not drawn) was read as JMJD2E inh inactive and HTT ATP protect inconclusive.
Screening N#Cc1cc(NC(=O)c2ccc(F)cc2)c(=O)n2c1[nH]c1ccccc12 returned JMJD2E inh inconclusive, L3MBTL1 block inactive, HttQ103 aggreg 14µM and HTT ATP protect inactive.
CN(C)c1ccc(-c2ccc3ncnc(-n4ccnc4)c3c2)cc1 was read as HTT ATP protect 3.2µM.
For COc1cc2nc(N3CC=[N+](C(=O)c4ccco4)CC3)nc(N)c2cc1OC the results were HTT ATP protect inactive[1.9 µM].
CN1CCc2c(sc3ncn4nc(-c5ccccc5O)nc4c23)C1 was read as JMJD2E inh 22.4µM, HttQ103 aggreg inactive and HTT ATP protect inactive.
O=C1CC(=O)N(CCc2ccccc2)C(=O)N1CCc1ccccc1 was read as JMJD2E inh inactive, L3MBTL1 block inconclusive, HttQ103 aggreg 0.398µM and HTT ATP protect inactive[0.074 µM].
For Cc1ccc(S(=O)(=O)N2CCN(c3ccnc4cc(Cl)ccc34)CC2)cc1C the results were JMJD2E inh inconclusive, L3MBTL1 block inactive, HttQ103 aggreg inconclusive and HTT ATP protect inactive.
COC(=O)COc1cccc(-n2cnnn2)c1 was read as JMJD2E inh inactive, L3MBTL1 block inactive, HttQ103 aggreg inactive and HTT ATP protect inactive.
For CC1(OC(=O)CCc2ccccc2)C(=O)C=C2C=C(c3ccc(C#N)cc3)N(C3CCCCC3)C=C2C1=O (stereo not drawn) the results were JMJD2E inh 28.2µM!, HttQ103 aggreg inactive[9.22 µM] and HTT ATP protect inactive[10 µM].
For CCS(=O)(=O)C1=NN2C(=N)/C(=C\c3ccc(SCc4ccco4)o3)C(=O)N=C2S1 the results were JMJD2E inh inconclusive, L3MBTL1 block 32µM, HttQ103 aggreg inactive[9.22 µM] and HTT ATP protect inactive.
Screening CCOc1nc(SCCOc2ccccc2)nc(N(C)C)n1 returned JMJD2E inh inactive, L3MBTL1 block inactive[11.4 µM], HttQ103 aggreg 0.447µM and HTT ATP protect inconclusive.
CC1(OC(=O)CCc2ccccc2)C(=O)C=C2C=C(c3ccc(C#N)cc3)N(C(CO)CO)C=C2C1=O (stereo not drawn) was read as JMJD2E inh 3.55µM, HttQ103 aggreg inactive[9.22 µM] and HTT ATP protect inactive[10 µM].
For COc1ccc2c(c1)C(=O)[C@H](OC(=O)NS(=O)(=O)c1ccc(F)cc1)[C@@H](c1ccc(OC)c(Br)c1)O2 the results were JMJD2E inh inactive and HTT ATP protect inactive.
For O=C(O)CCC/C=C\C/C=C\C=C\[C@@H](O)C/C=C\CCCCCO the results were JMJD2E inh inactive and HTT ATP protect inactive.
